The panel holds about 83,000 compounds, 20% with a hit somewhere; the sample as a whole holds those more often.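 Percent growth is the endpoint: 0 to 100 indicates growth inhibition (40 means 60% inhibition), 0 means no net growth, and negative values indicate cell death.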 Calls of active or inactive are those of the source. Rule for the calls: active = growth percent below 10; inactive = the rest.
Columns and labels:
Experiment in all cases: NCI-60 one-dose screen, 48 h (100 = growth as untreated, 0 = no growth, -100 = all killed)
Settings in all cases: 10 µM unless noted
HCT-15 colon = system: HCT-15 colon
HT29 colon = system: HT29 colon
SNB-75 CNS = system: SNB-75 CNS
SNB-19 CNS = system: SNB-19 CNS
U251 CNS = system: U251 CNS
PC-3 prostate = system: PC-3 prostate
SK-MEL-5 melanoma = system: SK-MEL-5 melanoma
UACC-62 melanoma = system: UACC-62 melanoma
LOX IMVI melanoma = system: LOX IMVI melanoma
SK-MEL-28 melanoma = system: SK-MEL-28 melanoma
SK-MEL-2 melanoma = system: SK-MEL-2 melanoma
EKVX NSCLC = system: EKVX NSCLC
SN12C renal = system: SN12C renal
UO-31 renal = system: UO-31 renal
TK-10 renal = system: TK-10 renal
ACHN renal = system: ACHN renal
CAKI-1 renal = system: CAKI-1 renal
A498 renal = system: A498 renal
CCRF-CEM leukemia = system: CCRF-CEM leukemia
MOLT-4 leukemia = system: MOLT-4 leukemia

Measured: growth

Nc1ncnc2c1N=C(c1ccc3c(c1)OCO3)CC(c1ccc(Cl)cc1)N2 (stereo not given)
active: CCRF-CEM leukemia -33.1%
inactive: HCT-15 colon 63.6% | HT29 colon 69.8% | SNB-75 CNS 48.5% | SNB-19 CNS 67.8% | U251 CNS 74% | PC-3 prostate 62.6% | SK-MEL-5 melanoma 78% | UACC-62 melanoma 60.3% | LOX IMVI melanoma 76.2% | SK-MEL-28 melanoma 88.5% | SK-MEL-2 melanoma 58.1% | EKVX NSCLC 71.1% | SN12C renal 93.3% | UO-31 renal 55.8% | TK-10 renal 99.7% | ACHN renal 77.8% | CAKI-1 renal 74% | A498 renal 87% | MOLT-4 leukemia 69.4%

Clc1ccc(C2=NN[C@H](c3cn(-c4ccccc4)nc3-c3ccccc3)C2)cc1
inactive: HCT-15 colon 70.5% | HT29 colon 69.5% | SNB-75 CNS 41% | SNB-19 CNS 76.9% | U251 CNS 49.3% | PC-3 prostate 36.7% | SK-MEL-5 melanoma 80.8% | UACC-62 melanoma 76.5% | LOX IMVI melanoma 49.7% | SK-MEL-28 melanoma 39% | SK-MEL-2 melanoma 91.4% | EKVX NSCLC 35.3% | SN12C renal 51.2% | UO-31 renal 105% | TK-10 renal 99.2% | ACHN renal 53.1% | CAKI-1 renal 19.6% | A498 renal 91% | CCRF-CEM leukemia 78.3% | MOLT-4 leukemia 77.9%

COc1ccc(C(=O)OC2C(OC3C(O)COC(O[C@H]4C[C@H]5[C@@H]6CC=C7C[C@@H](O)CC[C@]7(C)[C@H]6CC[C@]5(C)[C@H]4[C@H](C)C(=O)CCC(C)C)C3OC(C)=O)OCC(O)C2O)cc1 (stereo not given in full)
active: HCT-15 colon -51.5% | HT29 colon 0.168% | SNB-75 CNS -9.67% | SNB-19 CNS -22.8% | U251 CNS -42.8% | PC-3 prostate -32.6% | SK-MEL-5 melanoma -77.1% | UACC-62 melanoma -49.9% | LOX IMVI melanoma -49.8% | SK-MEL-28 melanoma -54.6% | SK-MEL-2 melanoma -52% | EKVX NSCLC 7.53% | UO-31 renal -35.7% | TK-10 renal -20.1% | CAKI-1 renal -31.1% | A498 renal -82.2% | CCRF-CEM leukemia -23.2% | MOLT-4 leukemia -42.4%
inactive: SN12C renal 44.3% | ACHN renal 28.6%

CCn1c(Cc2ccccc2Nc2c(Cl)cccc2Cl)nnc1SCC(=O)Nc1cccc(OC)c1
inactive: HCT-15 colon 78.9% | HT29 colon 68.6% | SNB-75 CNS 86.2% | SNB-19 CNS 79.4% | U251 CNS 86.1% | PC-3 prostate 56.1% | SK-MEL-5 melanoma 91.6% | UACC-62 melanoma 33.6% | LOX IMVI melanoma 79.9% | SK-MEL-28 melanoma 96.4% | SK-MEL-2 melanoma 91.5% | EKVX NSCLC 77.7% | SN12C renal 66.6% | UO-31 renal 68.6% | TK-10 renal 82.8% | ACHN renal 88.7% | CAKI-1 renal 84.6% | A498 renal 40.9% | CCRF-CEM leukemia 73.1% | MOLT-4 leukemia 54.3%

CN1C2CCC1/C(=C\c1ccc(F)cc1)C(=O)/C2=C/c1ccc(F)cc1
inactive: HCT-15 colon 38.7% | HT29 colon 15.5% | SNB-75 CNS 59.6% | SNB-19 CNS 55.7% | U251 CNS 16.2% | PC-3 prostate 34.5% | SK-MEL-5 melanoma 40.1% | UACC-62 melanoma 26.4% | LOX IMVI melanoma 28.2% | SK-MEL-28 melanoma 73% | SK-MEL-2 melanoma 50% | EKVX NSCLC 60.4% | SN12C renal 37.8% | UO-31 renal 49.7% | TK-10 renal 73.1% | ACHN renal 55.5% | CAKI-1 renal 54.8% | A498 renal 73.3% | CCRF-CEM leukemia 16.5%
active: MOLT-4 leukemia 9.91%

CCN(CC)C(=O)O/N=C(/C)c1ccccc1
inactive: HCT-15 colon 110% | HT29 colon 102% | SNB-75 CNS 83% | SNB-19 CNS 99.6% | U251 CNS 89.7% | PC-3 prostate 98.6% | SK-MEL-5 melanoma 94.2% | UACC-62 melanoma 99.1% | LOX IMVI melanoma 91.1% | SK-MEL-28 melanoma 97.9% | SK-MEL-2 melanoma 102% | EKVX NSCLC 112% | SN12C renal 100% | UO-31 renal 101% | TK-10 renal 87.2% | ACHN renal 112% | CAKI-1 renal 115% | A498 renal 103% | CCRF-CEM leukemia 100% | MOLT-4 leukemia 109%

S=C(Cc1ccccc1)N1CCN(c2ccccc2Cl)CC1
inactive: HCT-15 colon 106% | HT29 colon 100% | SNB-75 CNS 96.8% | SNB-19 CNS 116% | U251 CNS 99.2% | PC-3 prostate 86.6% | SK-MEL-5 melanoma 90.9% | UACC-62 melanoma 86.2% | LOX IMVI melanoma 105% | SK-MEL-28 melanoma 119% | SK-MEL-2 melanoma 99.7% | EKVX NSCLC 94.5% | SN12C renal 107% | UO-31 renal 82.4% | TK-10 renal 116% | ACHN renal 108% | CAKI-1 renal 85.2% | A498 renal 90.7% | CCRF-CEM leukemia 89.1% | MOLT-4 leukemia 82.1%

Oc1c(C(Nc2cccc3ccccc23)c2ccccc2)ccc2cccnc12 (stereo not given)
active: SK-MEL-2 melanoma 0.608% | MOLT-4 leukemia -11.9%
inactive: HCT-15 colon 28.1% | HT29 colon 29.3% | SNB-75 CNS 72.2% | SNB-19 CNS 51.7% | U251 CNS 20.6% | PC-3 prostate 38.1% | SK-MEL-5 melanoma 43.9% | UACC-62 melanoma 14.7% | LOX IMVI melanoma 15.3% | SK-MEL-28 melanoma 57.6% | EKVX NSCLC 31% | SN12C renal 38.9% | UO-31 renal 20.4% | TK-10 renal 46% | ACHN renal 22.1% | CAKI-1 renal 12.7% | A498 renal 36.7% | CCRF-CEM leukemia 13.2%

O=S1(=O)NCCCN1CCNc1nccc(-c2c(-c3cccc(O)c3)nc3sccn23)n1
inactive: HCT-15 colon 95.5% | HT29 colon 56.2% | SNB-75 CNS 37.9% | SNB-19 CNS 119% | U251 CNS 77.4% | PC-3 prostate 106% | SK-MEL-5 melanoma 74.2% | LOX IMVI melanoma 20.1% | SK-MEL-28 melanoma 24% | SK-MEL-2 melanoma 29.4% | EKVX NSCLC 141% | SN12C renal 43.4% | UO-31 renal 94.1% | TK-10 renal 121% | ACHN renal 50.5% | CAKI-1 renal 67.4% | A498 renal 98.9% | CCRF-CEM leukemia 60.1% | MOLT-4 leukemia 65.2%
active: UACC-62 melanoma -6.85%

OCCN(CCO)c1ccc2ccccc2c1
inactive: HCT-15 colon 98.4% | HT29 colon 94.3% | SNB-75 CNS 88.1% | SNB-19 CNS 104% | U251 CNS 104% | PC-3 prostate 83.2% | SK-MEL-5 melanoma 100% | UACC-62 melanoma 91.4% | LOX IMVI melanoma 91.4% | SK-MEL-28 melanoma 108% | SK-MEL-2 melanoma 87.3% | EKVX NSCLC 102% | SN12C renal 94.2% | UO-31 renal 65% | TK-10 renal 97.6% | ACHN renal 106% | CAKI-1 renal 97.3% | A498 renal 110% | CCRF-CEM leukemia 109% | MOLT-4 leukemia 98.8%

O=C1C(Cl)=C(Nc2cccc3ccccc23)C(=O)c2ccccc21
inactive: HCT-15 colon 70% | HT29 colon 90.3% | SNB-75 CNS 81.6% | SNB-19 CNS 92.6% | U251 CNS 75.6% | PC-3 prostate 43% | SK-MEL-5 melanoma 60.9% | UACC-62 melanoma 55.1% | LOX IMVI melanoma 32.7% | SK-MEL-28 melanoma 91.4% | SK-MEL-2 melanoma 79.1% | EKVX NSCLC 74.4% | SN12C renal 80.1% | UO-31 renal 58.5% | TK-10 renal 95.4% | ACHN renal 68.2% | CAKI-1 renal 25.4% | A498 renal 77.5% | CCRF-CEM leukemia 65.4% | MOLT-4 leukemia 64.9%

CCN(CC)c1ccc(/C=N/NC(=O)C[N+](C)(C)C)cc1
inactive: HCT-15 colon 101% | HT29 colon 103% | SNB-75 CNS 93.8% | SNB-19 CNS 113% | U251 CNS 102% | PC-3 prostate 95.7% | SK-MEL-5 melanoma 104% | UACC-62 melanoma 101% | LOX IMVI melanoma 97% | SK-MEL-28 melanoma 108% | SK-MEL-2 melanoma 137% | EKVX NSCLC 94.2% | SN12C renal 105% | UO-31 renal 108% | TK-10 renal 95.2% | ACHN renal 105% | CAKI-1 renal 101% | A498 renal 92.3% | CCRF-CEM leukemia 90.9% | MOLT-4 leukemia 22.1%

O=C1Nc2ccc(Br)cc2/C1=N/c1nc(-c2ccccc2)cs1
inactive: HCT-15 colon 94.9% | HT29 colon 91.7% | SNB-75 CNS 79% | SNB-19 CNS 96.2% | U251 CNS 92.9% | PC-3 prostate 62.3% | SK-MEL-5 melanoma 77.5% | UACC-62 melanoma 80.5% | LOX IMVI melanoma 92% | SK-MEL-28 melanoma 95% | SK-MEL-2 melanoma 88% | EKVX NSCLC 66.8% | SN12C renal 96% | UO-31 renal 63.9% | TK-10 renal 109% | ACHN renal 94.8% | CAKI-1 renal 70.7% | A498 renal 78.9% | CCRF-CEM leukemia 101% | MOLT-4 leukemia 59.2%

CC(C)(c1ccccc1)c1cc(O)c(C(C)(C)c2ccccc2)cc1O
active: A498 renal 8.74% | MOLT-4 leukemia -17.8%
inactive: HCT-15 colon 21.3% | HT29 colon 15.8% | SNB-75 CNS 43.5% | SNB-19 CNS 37.8% | U251 CNS 36.5% | PC-3 prostate 16.9% | SK-MEL-5 melanoma 11.3% | UACC-62 melanoma 20.6% | LOX IMVI melanoma 32.7% | SK-MEL-28 melanoma 53.2% | SK-MEL-2 melanoma 10.4% | EKVX NSCLC 33% | SN12C renal 22.4% | UO-31 renal 17.2% | TK-10 renal 36.1% | ACHN renal 44% | CAKI-1 renal 31.6% | CCRF-CEM leukemia 15.3%

COc1cc(C2CC(c3cccc(Nc4ccnc5cc(Cl)ccc45)c3)=NN2C=O)cc(OC)c1OC (stereo not given)
active: HT29 colon -54.3% | SNB-75 CNS -26.9% | SK-MEL-5 melanoma 4.37% | UACC-62 melanoma -35% | SK-MEL-28 melanoma 7.27% | SK-MEL-2 melanoma -18.1% | UO-31 renal 2.53% | TK-10 renal 2.13% | ACHN renal -6.99% | CAKI-1 renal -31.1% | A498 renal -16.4% | CCRF-CEM leukemia 2.72% | MOLT-4 leukemia 9.97%
inactive: HCT-15 colon 27.6% | SNB-19 CNS 36.9% | U251 CNS 21.5% | PC-3 prostate 16.7% | LOX IMVI melanoma 19.9% | EKVX NSCLC 32% | SN12C renal 19.7%

O=C(CCl)N1c2ccccc2Oc2ccc3ccccc3c21
active: HCT-15 colon -81.1% | HT29 colon -49.8% | U251 CNS -64.3% | PC-3 prostate 6.63% | SK-MEL-5 melanoma 3.7% | UACC-62 melanoma -0.259% | LOX IMVI melanoma -81.1% | SN12C renal -57.6% | UO-31 renal -92.1% | TK-10 renal -9.22% | ACHN renal -95.9% | CAKI-1 renal -45.6% | CCRF-CEM leukemia 0.604% | MOLT-4 leukemia -4.23%
inactive: SNB-75 CNS 22.1% | SNB-19 CNS 24.5% | SK-MEL-28 melanoma 53.8% | SK-MEL-2 melanoma 20.2% | EKVX NSCLC 59.1% | A498 renal 110%
